# Results taken from PubChem BioAssay (NCATS).
# “And” between values parts separate entries of the source, which are not always exact repeats. Equal values may be shown once. Inconclusive results are not listed. More than one record can exist for a structure, and the calls need not agree. The source made the active and inactive calls. Unless noted, calls follow the shape of the dose curve; as a rule, active = well fitted curve in the direction sought with a large enough effect; inconclusive = small, poorly fitted or top-dose-only effect, or another doubt; inactive = no such curve, though single readings can be large; an effect the other way counts as inactive or inconclusive.
# Experiments:
# [1] = Primary qHTS for inhibitors of nuclear receptor binding SET domain protein 2 (NSD2) in an isogenic RCH-ACV NSD2 p.E1099K mutant (9B) (AID 1645876); also: nearly all actives have a fitted effect of over 70% in size; also: potency is read from the fitted curve at half-maximal effect
# [2] = Primary qHTS for inhibitors of nuclear receptor binding SET domain protein 2 (NSD2) in an RCH-ACV wild type WT cells (2C) (AID 1645877); also: nearly all actives have a fitted effect of over 70% in size; also: potency is read from the fitted curve at half-maximal effect
# [3] = target: Catechol O-methyltransferase (Homo sapiens) (UniProt P21964); assay: Confirmatory Screen for Target Class Profiling of Small Molecule Inhibitors of Methyltransferases (AID 1745852; calls by dose curve; also: potency is read from the fitted curve at half-maximal effect; as to activity change, negative = inhibition: % is scaled to controls: 0 for no effect and ±100 for the full control effect); conditions: MTase-Glo luminescence, SAH detection, recombinant enzyme; measured here: COMT max response; stronger effect = lower value
# [4] = target: Guanidinoacetate N-methyltransferase (Homo sapiens) (UniProt Q14353); assay: as above; conditions: MTase-Glo luminescence, SAH detection, recombinant enzyme; activity change, negative = inhibition: at 57.3 µM (top of the series) unless noted
# [5] = target: Nicotinamide N-methyltransferase (Homo sapiens) (UniProt P40261); assay: as above; conditions: MTase-Glo luminescence, SAH detection, recombinant enzyme; measured here: NNMT max response; stronger effect = lower value
# [6] = target: Rap guanine nucleotide exchange factor 3 (Homo sapiens) (UniProt O95398); assay: Confirmatory qHTS for antagonist of cAMP-regulated guanine nucleotide exchange factor 3 (EPAC1) (AID 1645880); also: nearly all actives have a fitted effect of over 55% in size; also: potency is read from the fitted curve at half-maximal effect
# Summary of the method: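 Nucleotide exchange uses 100 nM EPAC1, 250 nM RAP1B-BODIPY-GDP and 50 uM GDP, with compounds in a concentration-titration series. After 5 min at room temperature, fluorescence (480 nm ex/540 nm em) is read every 5 min for 30 min. Data are normalized to control ATA and DMSO.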
# [7] = target: Rap guanine nucleotide exchange factor 3 (Homo sapiens) (UniProt O95398); assay: Confirmatory qHTS for agonist of cAMP-regulated guanine nucleotide exchange factor 3 (EPAC1) (AID 1645881);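 also: EPAC1 catalysed release of BODIPY-GDP from Rap1B seen as fluorescence loss; 100% = effect of cAMP agonist control; nearly all actives have a fitted effect of over 75% in size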
# [8] = target: Rap guanine nucleotide exchange factor 4 (Homo sapiens) (UniProt Q8WZA2); assay: Confirmatory qHTS for agonist of cAMP-regulated guanine nucleotide exchange factor 4 (EPAC2) (AID 1645884);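 also: nucleotide exchange releases bodipy-GDP from Rap1 and this lowers its fluorescence; % is scaled to controls: 0 for no effect and ±100 for the full control effect; nearly all actives have a fitted effect of over 65% in size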
# [9] = target: Rap guanine nucleotide exchange factor 4 (Homo sapiens) (UniProt Q8WZA2); assay: Confirmatory qHTS for antagonist of cAMP-regulated guanine nucleotide exchange factor 4 (EPAC2) (AID 1645885); also: nearly all actives have a fitted effect of over 25% in size; also: potency is read from the fitted curve at half-maximal effect; as to activity change, negative = inhibition: % is scaled to controls: 0 for no effect and ±100 for the full control effect
# Sequence of Catechol O-methyltransferase (Homo sapiens) (P21964 whole entry, looked up): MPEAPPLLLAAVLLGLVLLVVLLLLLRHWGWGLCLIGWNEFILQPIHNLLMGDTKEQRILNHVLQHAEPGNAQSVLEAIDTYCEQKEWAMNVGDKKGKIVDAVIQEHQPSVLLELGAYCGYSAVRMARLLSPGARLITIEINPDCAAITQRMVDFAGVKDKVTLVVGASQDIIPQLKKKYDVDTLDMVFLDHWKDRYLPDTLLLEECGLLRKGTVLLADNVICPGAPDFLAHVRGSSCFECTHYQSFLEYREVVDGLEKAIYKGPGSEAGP
# Sequence of Rap guanine nucleotide exchange factor 4 (Homo sapiens) (Q8WZA2 whole entry, looked up): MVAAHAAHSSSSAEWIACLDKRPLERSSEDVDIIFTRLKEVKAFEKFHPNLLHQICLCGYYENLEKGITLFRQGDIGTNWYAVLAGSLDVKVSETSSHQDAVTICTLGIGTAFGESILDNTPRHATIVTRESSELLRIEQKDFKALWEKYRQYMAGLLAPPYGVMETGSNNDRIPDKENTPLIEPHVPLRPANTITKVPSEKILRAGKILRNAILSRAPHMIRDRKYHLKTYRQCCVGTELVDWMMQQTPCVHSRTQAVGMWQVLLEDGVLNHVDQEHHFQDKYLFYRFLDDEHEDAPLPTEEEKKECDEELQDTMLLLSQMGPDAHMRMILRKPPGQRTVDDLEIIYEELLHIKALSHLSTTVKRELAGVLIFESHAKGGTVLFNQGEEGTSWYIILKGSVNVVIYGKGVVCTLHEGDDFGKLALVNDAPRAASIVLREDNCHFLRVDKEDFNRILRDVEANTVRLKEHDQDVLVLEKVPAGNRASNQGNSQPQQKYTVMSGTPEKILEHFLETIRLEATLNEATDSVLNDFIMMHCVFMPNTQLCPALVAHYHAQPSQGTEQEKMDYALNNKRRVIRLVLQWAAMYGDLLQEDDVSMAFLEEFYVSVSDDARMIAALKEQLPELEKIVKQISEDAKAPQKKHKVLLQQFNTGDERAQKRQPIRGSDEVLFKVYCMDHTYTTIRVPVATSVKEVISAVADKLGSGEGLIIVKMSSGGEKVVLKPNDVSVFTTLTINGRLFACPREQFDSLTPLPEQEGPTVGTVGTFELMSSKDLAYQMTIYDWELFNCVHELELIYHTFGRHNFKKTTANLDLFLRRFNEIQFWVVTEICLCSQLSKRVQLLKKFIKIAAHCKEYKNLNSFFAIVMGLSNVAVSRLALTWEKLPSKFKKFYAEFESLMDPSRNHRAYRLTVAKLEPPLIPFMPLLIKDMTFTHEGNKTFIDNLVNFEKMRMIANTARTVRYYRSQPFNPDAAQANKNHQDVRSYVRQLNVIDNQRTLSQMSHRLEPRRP
# Sequence of Rap guanine nucleotide exchange factor 3 (Homo sapiens) (O95398 whole entry, looked up): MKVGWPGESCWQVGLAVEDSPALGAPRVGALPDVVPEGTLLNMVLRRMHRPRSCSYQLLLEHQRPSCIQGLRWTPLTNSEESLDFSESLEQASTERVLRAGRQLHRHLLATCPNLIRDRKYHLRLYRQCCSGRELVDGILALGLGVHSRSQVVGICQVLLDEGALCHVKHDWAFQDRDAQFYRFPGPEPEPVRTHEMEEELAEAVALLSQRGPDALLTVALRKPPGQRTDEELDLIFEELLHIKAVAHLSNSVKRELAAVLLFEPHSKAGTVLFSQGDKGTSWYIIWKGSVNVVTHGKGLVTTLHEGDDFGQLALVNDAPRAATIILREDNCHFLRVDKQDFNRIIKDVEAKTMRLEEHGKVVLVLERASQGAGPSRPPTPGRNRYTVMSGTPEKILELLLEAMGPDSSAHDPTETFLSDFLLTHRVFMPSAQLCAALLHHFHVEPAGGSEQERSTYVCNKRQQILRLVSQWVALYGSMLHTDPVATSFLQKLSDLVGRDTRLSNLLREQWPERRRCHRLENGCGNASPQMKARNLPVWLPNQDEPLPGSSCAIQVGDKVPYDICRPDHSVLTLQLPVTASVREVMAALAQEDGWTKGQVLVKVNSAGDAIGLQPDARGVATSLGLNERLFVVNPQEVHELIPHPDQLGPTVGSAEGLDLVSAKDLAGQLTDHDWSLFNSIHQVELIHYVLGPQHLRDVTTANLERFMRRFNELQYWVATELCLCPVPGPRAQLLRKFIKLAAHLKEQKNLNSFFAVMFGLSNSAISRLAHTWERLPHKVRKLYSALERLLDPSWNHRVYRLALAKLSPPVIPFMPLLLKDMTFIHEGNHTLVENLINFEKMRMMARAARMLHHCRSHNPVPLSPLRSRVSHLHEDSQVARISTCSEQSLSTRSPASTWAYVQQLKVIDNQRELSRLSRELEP
# Sequence of Nicotinamide N-methyltransferase (Homo sapiens) (P40261 whole entry, looked up): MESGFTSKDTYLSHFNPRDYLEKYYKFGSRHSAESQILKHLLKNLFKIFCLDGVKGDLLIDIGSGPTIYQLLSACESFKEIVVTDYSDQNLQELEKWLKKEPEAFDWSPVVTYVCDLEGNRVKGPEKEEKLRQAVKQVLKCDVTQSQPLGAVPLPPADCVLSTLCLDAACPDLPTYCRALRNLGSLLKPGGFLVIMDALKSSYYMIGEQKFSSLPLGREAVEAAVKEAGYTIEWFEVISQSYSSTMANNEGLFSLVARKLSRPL
smiles,measurement,setting,value
Oc1ccc(C2CNCCc3c2cc(O)c(O)c3Cl)cc1 (stereo not drawn),Potency,[1],inactive
same,Potency,[2],inactive
same,activity,[3],-77.1%
same,Potency,[4],27.3 µM (active)
same,activity,[5],-15.5%
Cc1[nH]c(=O)c(C#N)cc1-c1ccc2nccn2c1,Potency,[1],inactive
same,activity,[3],4.51%
same,"activity change, negative = inhibition",[4],5.86%
same,activity,[5],-3.4%
Cn1cnc2c(F)c(Nc3ccc(Br)cc3Cl)c(C(=O)NOCCO)cc21,Potency,[1],inactive
same,Potency,[2],inactive
Cc1oncc1C(=O)Nc1ccc(C(F)(F)F)cc1,Potency,[1],10.6 µM (active) and 16.6 µM (active)
same,Potency,[2],10.6 µM (active) and 14.8 µM (active)
CC(C)(Sc1ccc(CCN(CCCCC2CCCCC2)C(=O)NC2CCCCC2)cc1)C(=O)O,Potency,[1],inactive
same,Potency,[2],inactive
same,Potency,[6],28 µM (active) and 42.6 µM (active)
same,outcome,[7],inactive
same,outcome,[8],inactive
same,Potency,[9],44.1 µM (active) and inactive and 39.3 µM (active)
same,activity,[3],-3.21%
same,"activity change, negative = inhibition",[4],2.53%
same,activity,[5],-46.1%
CCN(CC)CCCC(C)Nc1ccnc2cc(Cl)ccc12 (stereo not drawn),Potency,[1],inactive
same,Potency,[2],inactive
same,activity,[3],-0.478%
same,"activity change, negative = inhibition",[4],2.04% [at 9.47 µM]
same,activity,[5],3.54%
O=c1n(CCCN2CCN(c3cccc(Cl)c3)CC2)nc2ccccn12,Potency,[2],inactive
OC[C@H](Cc1ccccc1)Nc1nc(Oc2ccc3c(c2)CCC3)nc2c1ncn2Cc1ccc(-c2ccccc2)cc1,activity,[3],-10.9%
same,"activity change, negative = inhibition",[4],-8.58%
same,activity,[5],-17.3%
CCCS(=O)(=O)Nc1ccc(F)c(C(=O)c2c[nH]c3ncc(-c4ccc(Cl)cc4)cc23)c1F,Potency,[1],18.4 µM (active) and inactive
same,Potency,[2],16.4 µM (active) and inactive
same,activity,[3],-8.94%
same,"activity change, negative = inhibition",[4],-0.0685%
same,activity,[5],-26%
CCCCCCCc1ccc(CCc2cccc(O)c2C(=O)O)cc1,activity,[3],-2.12%
same,"activity change, negative = inhibition",[4],-1.62%
same,activity,[5],-13.2%
Nc1nccc(-c2ccc3noc(-c4ccc(Cl)cc4)c3c2)n1,Potency,[1],inactive
same,activity,[3],-4.29%
same,"activity change, negative = inhibition",[4],4.33%
same,activity,[5],-9.7%
COc1ccc(CC2=NN3C([C@@H](CCc4ccccc4)[C@@H](C)O)=NC(C)C3C(=O)N2)cc1OC (stereo partly drawn),Potency,[2],inactive
CCC(=O)N[C@H]1CC[C@H](C(=O)N(C)c2ccc(-c3nc4ccccc4o3)cc2)C1,Potency,[2],18.6 µM (active)
CC(c1cc2ccccc2s1)N(O)C(N)=O (stereo not drawn),Potency,[1],inactive
same,Potency,[2],inactive
Cc1ccccc1C(OCCN(C)C)c1ccccc1 (stereo not drawn),Potency,[1],inactive
same,Potency,[2],inactive
same,activity,[3],-2.48%
same,"activity change, negative = inhibition",[4],6.46%
same,activity,[5],-5.32%
NC[C@H](O)c1ccc(O)c(O)c1,Potency,[1],inactive
same,Potency,[2],inactive
same,activity,[3],45.4%
same,"activity change, negative = inhibition",[4],-4.17%
same,activity,[5],2.1%
NC(=O)c1ccc(I)c([N+](=O)[O-])c1,Potency,[1],18.6 µM (active)
same,Potency,[2],16.6 µM (active)
CCc1cncnc1N1CCN(Cc2nc3ccc(C(F)(F)F)cc3[nH]2)CC1,activity,[3],1.23%
same,"activity change, negative = inhibition",[4],5.86%
same,activity,[5],-37.3%
CCCC(CCC)C(=O)O,Potency,[1],inactive
same,Potency,[2],inactive
NS(=O)(=O)c1cc2c(cc1Cl)NC=NS2(=O)=O,Potency,[1],inactive
same,Potency,[2],inactive
CN1CCN(CCCN2c3ccccc3Sc3ccc(C(F)(F)F)cc32)CC1,Potency,[1],18.8 µM (active) and 16.6 µM (active)
same,outcome,[7],inactive
same,outcome,[8],inactive
same,Potency,[9],24.8 µM (active) and 44.1 µM (active)
CN[C@@H](C)C(=O)N[C@H]1CCCC[C@H]2CC[C@@H](C(=O)N[C@@H](c3ccccc3)c3cn(CCCCc4ccc(CCCCn5cc([C@@H](NC(=O)[C@@H]6CC[C@@H]7CCCC[C@H](NC(=O)[C@H](C)NC)C(=O)N76)c6ccccc6)nn5)cc4)nn3)N2C1=O,Potency,[2],inactive
CCOC(=O)N1CCC(=C2c3ccc(Cl)cc3CCc3cccnc32)CC1,Potency,[6],inactive
same,outcome,[7],inactive
COc1ccc2c3n(c(=NC(=O)c4cccnc4)nc2c1OC)CCN3,Potency,[1],0.166 µM (active)
same,Potency,[2],0.186 µM (active)
Cc1cc2c(C(C)C)c(O)c(O)c(C=O)c2c(O)c1-c1c(C)cc2c(C(C)C)c(O)c(O)c(C=O)c2c1O,Potency,[1],10.5 µM (active)
same,Potency,[2],9.34 µM (active)
CS(=O)(=O)c1cccc(CNc2nc(Nc3ccc4c(c3)CCC(=O)N4)ncc2C(F)(F)F)c1,Potency,[1],3.32 µM (active)
same,Potency,[2],3.32 µM (active)
same,activity,[3],-9.69% and -3.27%
same,"activity change, negative = inhibition",[4],-3.15% and 1.66%
same,activity,[5],-47.6% and -27.3%
Cc1n[nH]c(C)c1Cc1sc2c(c1C(=O)N1C[C@H](O)CO1)c(=O)n(C)c(=O)n2CC(C)C,Potency,[1],inactive
same,Potency,[2],inactive
CC[C@@H](C)[C@H](NC(=O)[C@H](CC1CCCCC1)NC(=O)c1ccno1)C(=O)N1CCC2(CCc3ccccc32)CC1,Potency,[1],inactive
same,Potency,[2],inactive
CCCn1c(=O)c2[nH]c(C34CC5CC3C[C@@H](C5)C4)nc2n(CCC)c1=O,Potency,[1],inactive
same,Potency,[2],inactive
COc1cc(Nc2ncc3c(n2)-c2ccc(Cl)cc2C(c2c(F)cccc2OC)=NC3)ccc1C(=O)O,Potency,[1],115 nM (active) and 20.5 nM (active) and 66.1 nM (active)
same,Potency,[2],91.6 nM (active) and 29 nM (active) and 37.2 nM (active)
same,activity,[3],0.763%
same,"activity change, negative = inhibition",[4],2.21%
same,activity,[5],-15.5%
Cc1cnc(Nc2ccc(OCCN3CCCC3)cc2)nc1Nc1cccc(S(=O)(=O)NC(C)(C)C)c1,Potency,[1],1.83 µM (active) and 2.35 µM (active)
same,Potency,[2],1.83 µM (active) and 1.86 µM (active)
same,activity,[3],-12.3%
same,"activity change, negative = inhibition",[4],-4.99%
same,activity,[5],-31.4%
